From PubChem BioAssay AID602393 (Broad Institute, 2012)
About 7,000 (2%) of roughly 350,000 compounds were called active. Rule as the data show it: active = activation above about 40%; inconclusive = no clear call, values can overlap the other calls; inactive = below that. Many of the other results were omitted from the sample, so actives are more common in it than they were.

assay: Bmi1 luciferase reporter increase in mESCs, primary screen, esBAF inhibitor project, mouse ES cells, Bmi1 luciferase knock-in, single point (AID 602393); conditions: 24 h, at 12.5 µM, active compounds read high, 100% = twice the neutral-well signal;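 also: 0% = median of the plate's neutral control wells and 100% = double that signal; a rise in the Bmi1 reporter signal indicates esBAF inhibition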

Reporter increase, active:
Cc1cc(OCc2cc(C(=O)NCc3cc(C(C)C)no3)no2)cc(C)c1Cl 81.9%
O=C(Nc1ccc(F)cc1)C(=O)c1cn(CC(=O)N2CCOCC2)c2ccccc12 41%
Cc1ccc(S(=O)(=O)/N=C(/Nc2ccccn2)c2ccc(Cl)cc2)cc1 45.6%

Reporter increase, inactive:
O=C(NCCc1cccc(F)c1)C1CCCN(c2nc3ccccc3s2)C1 (stereo unspecified) 3.83%
COc1ccc(CNC(=O)C[C@H]2CC[C@H](NC(=O)Nc3ccc4c(c3)OCO4)[C@H](CO)O2)cc1 -2.93%
O=C(CN1CCCSc2ccccc21)N1CCN(S(=O)(=O)c2ccccc2)CC1 3.15%
O=C(c1cc(COc2cccc(C(F)(F)F)c2)on1)N1CCSCC1 -2.92%
COc1ccc(CN(C)C[C@@H]2OCCCC[C@H](C)Oc3ccc(NS(=O)(=O)c4ccc(F)cc4)cc3C(=O)N([C@@H](C)CO)C[C@@H]2C)cc1 -7.82%
CCc1nnc(SCc2cccc(F)c2)nc1CC -1.92%
C/C(=N\c1nc2ccccc2n1C)c1cc(Cl)ccc1O -2.25%
CCSc1nsc(NC(=O)Nc2cccc(C(C)=O)c2)n1 7.31%
CCNC(=O)C[C@@H]1CC[C@@H]2[C@@H](COc3ccc(NC(C)=O)cc3C(=O)N2C)O1 -3.06%
Cc1ccc(C(=O)COC(=O)CCN2C(=O)C3C4CCC(C4)C3C2=O)cc1C (stereo unspecified) 0.309%
CCOc1ncccc1C(=O)OCC(=O)c1c[nH]c2ccccc12 5.19%
COc1ccccc1C(=O)NC(=S)Nc1ccc(N2CCOCC2)cc1 25.5%
CCC(=O)Nc1ccc2c(c1)OC[C@@H](C)N(Cc1ccccn1)C[C@H](C)[C@@H](OC)CN(C)C2=O -3.64%
COc1cccc(NC(=O)Nc2ccc3c(c2)C(=O)N(C)[C@@H]2CC[C@@H](CC(=O)NCCc4ccccc4)O[C@H]2CO3)c1 4.83%
Cc1ccc(S(=O)(=O)c2c(COC(=O)c3cccc(Cl)c3)c(-c3ccccc3)nn2C)cc1 12.1%
Cc1c(NC(=O)c2c([N+](=O)[O-])cnn2C)c(=O)n(-c2ccccc2)n1C -3.74%
COc1ccc(Cc2nnc(NC(=O)c3cc(OC)c(OC)c(OC)c3)s2)cc1OC -8.39%
O=C(NCCCN1CCOCC1)c1cc(-c2ccccc2F)no1 19.6%
